For assay [1], the target named is Lysosomal acid glucosylceramidase (Homo sapiens) (UniProt P04062). The experiment in a line: Glucocerebrosidase-p2 (AID 348; in the data active means potency below about 10 µM; further: potency means the concentration at half of the fitted maximal effect). Particulars: purified GBA, blue fluorogenic substrate, 40 min. In short, it runs like this:
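Normal human glucocerebrosidase (0.2 nM) with blue fluorogenic substrate (80 uM final) in citrate/phosphate pH 5.9 with 10mM sodium taurocholate, 0.01% tween-20; 40 min RT, NaOH/glycine stop; fluorescence Ex 365/Em 440; AC50 from a titration from 0.6 nM upwards.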

A short description of assay [2]: AP1 Signaling Pathway (AID 357). Further: on the % scale 0 is the no-effect control and ±100 the full control effect. The settings on record: ME-180 AP-1-bla reporter, EGF-induced, beta-lactamase ratio, 5 h; at 7.69 µM (top of the series) unless noted. In short, it runs like this: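 In this screen, ME-180 cells in Opti-MEM with 0.5% dialyzed FBS received EC50 EGF and compound titrations for 5 h. AP-1 reporter beta-lactamase was detected via CCF4 ratio, giving AC50 for positive and negative modulators.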

The target of assay [3] is Cytochrome P450 1A2 (Homo sapiens) (UniProt P05177). Briefly: p450-cyp1a2 (AID 410; calls by dose curve; further: potency means the concentration at half of the fitted maximal effect;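 on activity change, negative = inhibition: -100% = full effect of reference inhibitor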). The settings on record: recombinant CYP1A2, luciferin-ME demethylation, luminescence; series mostly up to 57 µM. An outline of the steps: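 20nM CYP1A2, 100uM Luciferin-ME (=Km), 100mM KPO4; cpd 10 min RT; +NADPH regen, 60 min RT; stop/detect 20 min; luminescence. Normalized to furafylline 57 uM = full inhibition.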
Cytochrome P450 1A2 (Homo sapiens), sequence (P05177 whole entry, looked up): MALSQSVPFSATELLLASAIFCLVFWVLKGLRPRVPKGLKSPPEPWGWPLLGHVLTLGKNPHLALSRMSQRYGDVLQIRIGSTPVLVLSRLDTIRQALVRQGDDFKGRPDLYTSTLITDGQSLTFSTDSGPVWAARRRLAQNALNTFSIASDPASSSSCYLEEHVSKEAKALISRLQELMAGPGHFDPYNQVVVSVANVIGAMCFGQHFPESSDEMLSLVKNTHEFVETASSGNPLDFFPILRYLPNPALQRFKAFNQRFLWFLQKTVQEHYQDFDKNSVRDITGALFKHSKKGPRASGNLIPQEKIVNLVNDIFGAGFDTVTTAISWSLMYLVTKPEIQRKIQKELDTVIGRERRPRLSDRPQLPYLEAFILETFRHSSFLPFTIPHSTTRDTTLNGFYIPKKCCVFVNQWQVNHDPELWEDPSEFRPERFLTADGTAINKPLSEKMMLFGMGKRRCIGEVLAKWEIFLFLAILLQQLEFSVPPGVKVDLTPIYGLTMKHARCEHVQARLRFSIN

The nature of assay [4]: NFAT Signaling Pathway (AID 444).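 Further: carbachol stimulus at about its EC50 of 1 µM final; on the % scale 0 is the no-effect control and ±100 the full control effect.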 Particulars: Jurkat NFAT-bla M1, carbachol, beta-lactamase ratio, 5 h; at 7.69 µM (top of the series) unless noted. In short, it runs like this:
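Jurkat cells with NFAT-driven β-lactamase reporter and co-expressed M1 receptor, stimulated with carbachol (final 1 uM, ~EC50), compound titration, 5 h at 37 °C. CCF4 loaded 1 h at RT; 460/530 nm ratio gave %activity and AC50.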

Assay [5] can be described thus: Stat Signaling Pathway (AID 446).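 Further: ME-180 cervical cancer cells given 40 pM IL-6 alongside compound; SIE-controlled beta-lactamase reporter measured as 460/530 nm FRET emission ratio; on the % scale 0 is the no-effect control and ±100 the full control effect.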 Particulars: ME-180 SIE beta-lactamase reporter, IL-6 stimulated, 5 h; at 7.69 µM (top of the series) unless noted. An outline of the steps: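 Compound effects on IL-6-induced STAT reporter activity were measured in ME-180 cells. After overnight culture, cells were co-treated with 40 pM IL-6 for 5 hrs before beta-lactamase substrate loading at room temperature.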

Assay [6] deals with Mitogen-activated protein kinase 10 (Mus musculus) (UniProt Q61831). Briefly: JNK3 AlphaScreen Assay (AID 530).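 Further: kinase came from lysate of stimulated human HepG2 cells; signal reports phosphorylation of biotinylated GST-cJun 1-79 at Ser73 with 10 µM ATP; on the % scale 0 is the no-effect control and ±100 the full control effect.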 Particulars: JNK3 lysate, c-Jun phosphorylation; series mostly up to 57.1 µM. In short, it runs like this: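 HepG2 lysate (IL-1b/TNFa pre-activated) + biotin-GST-cJun 1-79 + anti-pSer73 cJun; cpd titration, 15 min RT; ATP 10 uM start; Tris pH 7.6, MgCl2, DTT, vanadate; beads in EDTA buffer; AlphaScreen.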
On the technique in general: In Alpha technology, singlet oxygen from a donor bead excites a nearby acceptor bead.

The target in assay [7] is Cytochrome P450 3A4 (Homo sapiens) (UniProt P08684). Briefly: qHTS Assay for Activators of Cytochrome P450 3A4 (AID 885; active means well fitted curve in the direction sought with a large enough effect; an effect the other way counts as inactive or inconclusive; further: nearly all actives have a fitted effect of over 65% in size; further: potency means the concentration at half of the fitted maximal effect). The settings on record: recombinant CYP3A4, Luciferin-PPXE luminescence, 60 min; series mostly up to 57.1 µM. An outline of the steps: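 CYP3A4 activity: Luciferin-PPXE O-dealkylation, 25uM substrate, 200mM KPO4, RT throughout. Read-out is luciferase luminescence; higher values reflect activation.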
Cytochrome P450 3A4 (Homo sapiens), sequence (P08684 whole entry, looked up): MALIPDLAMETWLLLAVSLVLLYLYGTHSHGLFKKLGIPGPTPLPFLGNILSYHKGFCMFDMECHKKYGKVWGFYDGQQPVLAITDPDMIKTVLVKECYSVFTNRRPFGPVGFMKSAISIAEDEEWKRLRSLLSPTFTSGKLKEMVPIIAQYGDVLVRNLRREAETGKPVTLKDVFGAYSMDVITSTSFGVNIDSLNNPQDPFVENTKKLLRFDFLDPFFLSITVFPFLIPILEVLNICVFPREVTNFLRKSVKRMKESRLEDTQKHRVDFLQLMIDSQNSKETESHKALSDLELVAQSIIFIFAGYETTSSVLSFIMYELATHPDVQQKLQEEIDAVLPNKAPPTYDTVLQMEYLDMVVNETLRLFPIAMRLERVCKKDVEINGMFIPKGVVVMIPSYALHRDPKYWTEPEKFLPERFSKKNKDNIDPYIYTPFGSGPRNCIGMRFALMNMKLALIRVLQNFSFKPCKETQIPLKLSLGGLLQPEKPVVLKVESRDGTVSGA

Assay [8] is described as follows: qHTS Assay for Lipid Storage Modulators (AID 1519; calls by dose curve). The settings on record: Drosophila S3 cells, BODIPY lipid droplet/cell ratio, laser cytometry, cells loaded with oleic acid; for activity change, negative = inhibition: at 57.5 µM (top of the series). An outline of the steps: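 Cells seeded at 5,000 per well were treated with compounds over a concentration series and loaded with oleic acid (400 uM, as added). Lipid droplet fluorescence (488 nm excitation, 500-530 nm channel) was read by laser-scanning cytometry and normalized to 20 uM Triacsin C.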
For orientation: qHTS replaces the single test concentration by a dilution series.

A short description of assay [9]: Primary qHTS for small molecule stabilizers of the endoplasmic reticulum resident proteome: Secreted ER Calcium Modulated Protein (SERCaMP) assay (AID 1508630; active means well fitted curve in the direction sought with a large enough effect; an effect the other way counts as inactive or inconclusive; further: on the % scale 0 is the no-effect control and ±100 the full control effect). The settings on record: SH-SY5Y GLuc-SERCaMP (Gaussia luciferase released on ER calcium loss) secretion, thapsigargin, luminescence; series mostly up to 38.4 µM. In short, it runs like this: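 The SH-SY5Y reporter protocol was run at 3 concentrations up to 38.3 uM (primary) or 11 concentrations (follow-up): 16 h compound, 100 nM thapsigargin for 4 h, then extracellular luciferase luminescence.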

Assay [10] addresses Glucocorticoid receptor (Homo sapiens) (UniProt P04150). Briefly: GR-EFC Redistribution (AID 451; calls by dose curve; further: potency means the concentration at half of the fitted maximal effect). The settings on record: CHO-K1 GR-EFC translocation, beta-gal luminescence, 2 h. An outline of the steps:
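CHO-K1 cells expressing nuclear EA and GR-ED fragments of b-gal; compounds titrated up to 46 uM final, 2 h at 37 C. GR nuclear translocation read as complemented b-gal luminescence after 1 h RT detection.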

In assay [11] the target is 3',5'-cyclic-AMP phosphodiesterase 4B (Homo sapiens) (UniProt Q07343). Briefly: qHTS Assay for Inhibitors of PDE-IV (AID 607; active means well fitted activation curve with a large enough effect in the main read-out, with a control signal flat, not every such curve was filed as active; further: % of control where 0% means no effect). The settings on record: HEK293 ACTOne CNG channel cells, membrane potential fluorescence; series mostly up to 22.9 µM. In short, it runs like this: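 ACTOne HEK293 cells carry a modified cAMP-gated CNG channel and express endogenous PDE4; plated 1000 cells/well, compounds up to 22.9 uM final. Membrane-potential dye fluorescence (ex 535/em 590) was read; parental cells received 10 uM forskolin + 100 uM RO 20-1724.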
3',5'-cyclic-AMP phosphodiesterase 4B (Homo sapiens), sequence (Q07343 whole entry, looked up): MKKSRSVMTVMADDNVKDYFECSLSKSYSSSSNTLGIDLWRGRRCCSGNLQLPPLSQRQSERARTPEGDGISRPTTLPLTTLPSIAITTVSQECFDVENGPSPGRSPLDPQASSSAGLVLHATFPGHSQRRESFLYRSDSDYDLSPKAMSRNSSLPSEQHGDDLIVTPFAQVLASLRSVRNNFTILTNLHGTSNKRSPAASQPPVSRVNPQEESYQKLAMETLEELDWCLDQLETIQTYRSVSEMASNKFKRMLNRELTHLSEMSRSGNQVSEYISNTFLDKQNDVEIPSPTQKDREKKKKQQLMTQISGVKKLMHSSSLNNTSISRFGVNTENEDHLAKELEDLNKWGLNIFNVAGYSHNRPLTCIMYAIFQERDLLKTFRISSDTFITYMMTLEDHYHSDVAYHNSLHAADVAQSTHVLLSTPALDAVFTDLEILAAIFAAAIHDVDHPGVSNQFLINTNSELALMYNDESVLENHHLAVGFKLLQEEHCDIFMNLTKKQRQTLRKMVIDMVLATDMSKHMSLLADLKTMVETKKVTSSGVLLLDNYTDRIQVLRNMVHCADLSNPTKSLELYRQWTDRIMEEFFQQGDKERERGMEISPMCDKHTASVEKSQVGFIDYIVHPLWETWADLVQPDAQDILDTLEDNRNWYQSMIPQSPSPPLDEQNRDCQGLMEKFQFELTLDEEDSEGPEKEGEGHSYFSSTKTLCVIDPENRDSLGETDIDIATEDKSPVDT

Assay [12] addresses Cytochrome P450 3A4 (Homo sapiens) (UniProt P08684). The experiment in a line: qHTS Assay for Inhibitors and Substrates of Cytochrome P450 3A4 (AID 884; active means well fitted curve in the direction sought with a large enough effect; an effect the other way counts as inactive or inconclusive; further: nearly all actives have a fitted effect of over 50% in size; further: potency means the concentration at half of the fitted maximal effect). Particulars: recombinant CYP3A4, Luciferin-PPXE luminescence; series mostly up to 57.1 µM. An outline of the steps: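 Luminescent readout of luciferin produced by CYP3A4 (20 nM) dealkylation of Luciferin-PPXE, 25 uM (its KM). NADPH-driven reaction ran 60 min at RT after 10 min compound preincubation; data scaled to 57 uM ketoconazole as 100% inhibition.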

Assay [13] addresses Glucocorticoid receptor (Homo sapiens) (UniProt P04150). The experiment in a line: GR-GFP Redistribution (AID 450;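 active means compounds whose dose series gives a full or clear partial fitted curve of increased nuclear translocation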; further: potency means the concentration at half of the fitted maximal effect). The settings on record: U2OS GR-GFP nuclear translocation, laser cytometry, 2 h.
In assay [14] the target is Cytochrome P450 2C19 (Homo sapiens) (UniProt P33261). Briefly: qHTS Assay for Inhibitors and Substrates of Cytochrome P450 2C19 (AID 899; active means well fitted curve in the direction sought with a large enough effect; an effect the other way counts as inactive or inconclusive; further: potency means the concentration at half of the fitted maximal effect; nearly all actives have a fitted effect of over 60% in size). The settings on record: recombinant CYP2C19, luciferin-H EGE luminescence; series mostly up to 57.1 µM. In short, it runs like this:
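5 nM human CYP2C19 with 10uM Luciferin-H EGE (at KM) in 50mM KPO4, compound preincubated 10 min at 37C, then NADPH regeneration for 60 min at 37C. Luciferin read by luminescence after detection reagent; normalized to 57uM ketoconazole as full inhibition.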

Assay [15] is described as follows: Confirmation and Secondary Assay for Modulators of Hemoglobin Beta Chain Splicing at IVS2 654 locus (AID 910; active means well fitted curve in the direction sought with a large enough effect; an effect the other way counts as inactive or inconclusive;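 further: HeLa cells stably carrying EGFP split by mutant beta-globin IVS2-654 intron; % of control where 0% means no effect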). Particulars: HeLa EGFP-654 splicing reporter, GFP fluorescence, 48 h; series mostly up to 38.3 µM. In short, it runs like this: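 HeLa cells stably expressing EGFP interrupted by β-globin IVS2-654 intron, seeded overnight in Opti-MEM/2% FCS, then treated 2 days at 37 °C. Restored splicing read as total peak GFP intensity per well by laser scanning cytometry (488 nm excitation, 500–520 nm emission); 500 nM antisense PNA as control.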

Assay [16] is described as follows: Confirmation and Secondary Assay for Modulators of Hemoglobin Beta Chain Splicing at IVS2 705 locus (AID 930; active means well fitted curve in the direction sought with a large enough effect; an effect the other way counts as inactive or inconclusive;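 further: HeLa cells stably expressing the EGFP-705 splicing reporter; % of control where 0% means no effect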). The settings on record: HeLa EGFP-705 splicing reporter, GFP fluorescence, 48 h; series mostly up to 38.3 µM. In short, it runs like this: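 Stable HeLa line with EGFP disrupted by mutant beta-globin intron 2 (705). Overnight attachment, then 2 days of compound at 37C, 5% CO2. Signal: peak GFP intensity summed over objects 5-250 µm.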

In assay [17] the target is Ubiquitin carboxyl-terminal hydrolase 1 (Homo sapiens) (UniProt O94782). Briefly: Inhibitors of USP1/UAF1: Pilot qHTS (AID 504865; active means well fitted curve in the direction sought with a large enough effect; an effect the other way counts as inactive or inconclusive;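 further: rhodamine fluorescence freed from ubiquitin-rhodamine substrate followed over time; top concentration of the series differs between compounds; on the % scale 0 is the no-effect control and ±100 the full control effect; nearly all actives have a fitted effect of over 35% in size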). The settings on record: purified USP1/UAF1, Ub-rhodamine cleavage fluorescence; series mostly up to 54.9 µM. In short, it runs like this: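 Kinetic fluorescence assay: 1nM USP1/UAF1, 15 min compound preincubation, then 150nM Ub-Rho; 480/540 nm.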
Ubiquitin carboxyl-terminal hydrolase 1 (Homo sapiens), sequence (O94782 whole entry, looked up): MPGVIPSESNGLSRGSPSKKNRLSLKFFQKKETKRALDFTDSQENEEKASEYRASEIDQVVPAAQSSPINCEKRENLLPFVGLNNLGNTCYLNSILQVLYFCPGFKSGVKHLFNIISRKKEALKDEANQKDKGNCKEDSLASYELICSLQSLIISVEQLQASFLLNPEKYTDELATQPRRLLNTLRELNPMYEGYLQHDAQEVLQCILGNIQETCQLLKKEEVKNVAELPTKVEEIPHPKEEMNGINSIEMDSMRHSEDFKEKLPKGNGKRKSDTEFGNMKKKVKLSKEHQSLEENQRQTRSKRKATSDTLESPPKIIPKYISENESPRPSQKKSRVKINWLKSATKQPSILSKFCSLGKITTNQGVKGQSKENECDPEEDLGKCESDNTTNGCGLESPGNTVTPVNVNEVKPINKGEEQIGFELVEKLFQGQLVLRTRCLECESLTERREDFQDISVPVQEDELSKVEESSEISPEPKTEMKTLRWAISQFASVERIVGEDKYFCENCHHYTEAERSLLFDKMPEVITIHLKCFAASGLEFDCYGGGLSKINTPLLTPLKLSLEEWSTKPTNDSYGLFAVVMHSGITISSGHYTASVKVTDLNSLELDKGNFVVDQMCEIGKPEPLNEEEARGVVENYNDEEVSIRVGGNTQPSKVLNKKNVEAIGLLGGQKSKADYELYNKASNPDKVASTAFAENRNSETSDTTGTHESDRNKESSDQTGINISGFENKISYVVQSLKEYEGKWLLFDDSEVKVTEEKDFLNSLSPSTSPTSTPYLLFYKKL

Assay [18] can be described thus: qHTS Assay for Identification of Small Molecule Agonists for Hypoxia Response Element Signaling Pathway (AID 914; active means well fitted activation curve with a large enough effect in the signal ratio, with a control signal flat, not every such curve was filed as active; the % refers to the signal ratio; further: potency means the concentration at half of the fitted maximal effect; on activation: % of control where 0% means no effect). Particulars: ME-180 (cervical carcinoma) HRE-bla reporter, beta-lactamase ratio, CoCl2, 17 h; activation: stronger effect = higher value. In short, it runs like this:
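Reporter activity (beta-lactamase, CCF4 460nm/530nm ratio) in HRE-bla ME-180 cells is recorded after 17 h compound exposure with EC50 CoCl2 at 37 degrees Celsius. AC50 values come from titration data.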

Where [19] appears, read: measured here: cell count channel max response.
[20] abbreviates: measured here: lipid channel max response.

From PubChem BioAssay (NCATS) come the findings set out here.

Records with an inconclusive call do not appear. Calls of active or inactive are those of the source. Unless noted, the call rests on the fitted dose curve; in most records, active means well fitted curve in either direction with a large enough effect (not every such curve was filed as active); inconclusive means small, poorly fitted or top-dose-only effect, or another doubt; inactive means flat fitted curve, though single readings scatter.

Lysosomal acid glucosylceramidase (Homo sapiens), sequence (P04062 whole entry, looked up): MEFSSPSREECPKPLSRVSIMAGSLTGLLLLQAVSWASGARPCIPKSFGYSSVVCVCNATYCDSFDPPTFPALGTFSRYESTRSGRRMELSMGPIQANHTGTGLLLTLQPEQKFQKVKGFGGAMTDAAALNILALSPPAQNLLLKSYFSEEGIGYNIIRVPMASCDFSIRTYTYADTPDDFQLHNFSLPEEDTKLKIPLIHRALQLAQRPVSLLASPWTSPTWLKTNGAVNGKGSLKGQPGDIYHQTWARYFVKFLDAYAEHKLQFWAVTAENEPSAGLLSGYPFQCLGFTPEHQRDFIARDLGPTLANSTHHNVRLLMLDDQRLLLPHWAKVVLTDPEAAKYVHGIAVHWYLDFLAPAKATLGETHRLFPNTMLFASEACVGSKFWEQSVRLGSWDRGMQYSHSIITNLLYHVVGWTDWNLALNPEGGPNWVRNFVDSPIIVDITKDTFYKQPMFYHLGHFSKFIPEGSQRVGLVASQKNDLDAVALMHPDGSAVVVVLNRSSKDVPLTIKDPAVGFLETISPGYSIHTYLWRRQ
Glucocorticoid receptor (Homo sapiens), sequence (P04150 whole entry, looked up, the tested form may be a part): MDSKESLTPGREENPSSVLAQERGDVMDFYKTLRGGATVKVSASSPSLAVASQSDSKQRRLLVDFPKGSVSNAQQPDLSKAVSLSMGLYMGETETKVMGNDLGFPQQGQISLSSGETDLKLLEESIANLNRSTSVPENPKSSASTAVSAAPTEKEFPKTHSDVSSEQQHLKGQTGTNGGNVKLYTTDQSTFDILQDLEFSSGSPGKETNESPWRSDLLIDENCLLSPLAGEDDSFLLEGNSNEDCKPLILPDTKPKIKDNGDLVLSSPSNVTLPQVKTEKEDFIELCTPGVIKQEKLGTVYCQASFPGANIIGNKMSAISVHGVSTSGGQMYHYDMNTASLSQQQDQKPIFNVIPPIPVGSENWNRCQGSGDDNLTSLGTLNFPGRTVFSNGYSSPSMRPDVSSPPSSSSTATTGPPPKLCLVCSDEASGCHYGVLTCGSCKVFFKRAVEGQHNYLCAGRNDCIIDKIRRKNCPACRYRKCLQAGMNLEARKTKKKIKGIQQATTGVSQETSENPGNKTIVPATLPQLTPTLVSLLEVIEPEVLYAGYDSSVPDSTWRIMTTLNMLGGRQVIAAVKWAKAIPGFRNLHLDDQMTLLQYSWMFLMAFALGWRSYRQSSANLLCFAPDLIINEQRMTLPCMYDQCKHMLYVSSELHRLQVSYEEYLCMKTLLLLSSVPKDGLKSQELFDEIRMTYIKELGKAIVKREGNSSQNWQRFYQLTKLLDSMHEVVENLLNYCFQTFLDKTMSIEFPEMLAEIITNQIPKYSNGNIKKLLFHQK
Cytochrome P450 2C19 (Homo sapiens), sequence (P33261 whole entry, looked up): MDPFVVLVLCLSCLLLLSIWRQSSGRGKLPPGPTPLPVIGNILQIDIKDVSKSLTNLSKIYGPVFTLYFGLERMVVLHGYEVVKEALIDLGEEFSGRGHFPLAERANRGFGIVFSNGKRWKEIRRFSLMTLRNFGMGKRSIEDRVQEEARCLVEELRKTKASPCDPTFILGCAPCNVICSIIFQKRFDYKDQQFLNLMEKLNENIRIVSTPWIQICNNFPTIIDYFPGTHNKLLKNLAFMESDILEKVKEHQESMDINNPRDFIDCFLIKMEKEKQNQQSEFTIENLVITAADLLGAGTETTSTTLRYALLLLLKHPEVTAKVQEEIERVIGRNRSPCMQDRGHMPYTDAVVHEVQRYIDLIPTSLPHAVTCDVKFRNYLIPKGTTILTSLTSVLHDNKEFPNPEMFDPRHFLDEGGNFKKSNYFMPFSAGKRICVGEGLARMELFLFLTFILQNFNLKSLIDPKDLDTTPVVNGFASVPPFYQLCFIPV

Take `COCC(=O)N1CCC2(CCCN(Cc3cc(C(F)(F)F)cc(C(F)(F)F)c3)C2)CC1`: the Potency in assay [1] was > 11.4 µM (inactive). Besides, the activity change, negative = inhibition in assay [2] was -15.5% (inactive); in [4], -0.717% (inactive); in [8] it was -0.278% (inactive). Further, the Potency result in [3], in assay [7] and in assay [9] was “inactive” throughout. Further, the activity, negative = inhibition in [5] is 3.96% (inactive). The outcome in assay [6] was inactive. Besides, the results for the max response in assay [8] (setting [19]) and in assay [8] (setting [20]) were 26.3% and 28.3%, respectively.

As to `O=C(Oc1ccccc1)N1CCC2(CC1)CN(c1ccccc1)C2`, the Potency was > 11.4 µM (inactive) in [1], 15.8 µM (active) in [3], > 46 µM (inactive) in [10] and 15.8 µM (active) in [7]. Further, the activity change, negative = inhibition in assay [2] is 3.75% (inactive); in [4], -1.1% (inactive); in assay [8] it was 1.33% (inactive). The activity, negative = inhibition in assay [5] was -0.517% (inactive). Further, the Potency entry in assay [11], in assay [12] and in assay [9] was “inactive” each time. In addition, the max response was -10.5% in [8] (setting [19]) and -7.26% in assay [8] (setting [20]).

On to `Cc1ccccc1-c1cncnc1Nc1ccc(F)cc1`, for which the Potency is > 11.4 µM (inactive) in assay [1]; 10 µM (active) in [3]; > 46 µM (inactive) in assay [13]; > 46 µM (inactive) in assay [10]; 0.199 µM (active) in assay [12]; 5.01 µM (active) in assay [14]. The activity change, negative = inhibition in assay [2] is 15.1% (inactive); in assay [8], 6.79% (inactive). The activity, negative = inhibition in assay [5] was 32.1% (inactive). Besides, the outcome in assay [6], in assay [15] and in [16] was inactive. The Potency entry in assay [7], in [17] and in assay [9] was “inactive” in each case. For the same compound, the max response in assay [8] (setting [19]) is -4.87%; in assay [8] (setting [20]), 2.59%.

As to `N#CCCn1c(=O)c(-c2cccs2)nc2cnc(OCc3ccccc3)nc21`, the Potency was > 11.4 µM (inactive) in [1]; 3.98 µM (active) in assay [3]; > 9.22 µM (inactive) in assay [13]; > 46 µM (inactive) in [10]; 3.16 µM (active) in [18]. Further, the activity change, negative = inhibition in assay [2] is 9.62% (inactive); in [4], 6.28% (inactive); in [8], -2.65% (inactive). Besides, the compound was called inactive in assay [6]. For the same compound, the Potency result in [11] and in [9] was “inactive” each time. In addition, the max response is 0.666% in assay [8] (setting [19]) and 1.75% in [8] (setting [20]).

As to `COc1ccc(NC(=O)N2CC3(CCN(C(C)=O)CC3)C2)cc1`, the Potency is > 11.4 µM (inactive) in assay [1] and > 46 µM (inactive) in assay [10]. The values for the activity change, negative = inhibition in assay [2], in assay [4] and in assay [8] were 8.48% (inactive), -0.444% (inactive) and 3.83% (inactive), respectively. Further, the Potency entry in [3], in [11] and in assay [9] was “inactive” each time. Further, the activity, negative = inhibition in [5] is -0.267% (inactive). In assay [6], the compound was called inactive. Besides, the activation in [18] was -8.17% (inactive). Besides, the max response was 13.9% in assay [8] (setting [19]) and 23.3% in assay [8] (setting [20]).
